Sampled rows, rich in hits. Any-hit rate of the full collection: about 2.4%.
D2 antagonist = antagonizes the human D2 dopamine receptor. P14416. HEK293 TREx D2 cells, calcium flux, dopamine EC80. inhibition, % at 10 µM. 340,000 compounds, 2% hits. AID 485344; in the data active = inhibition above about 30%; inactive = below that, where a call was filed; also: 0% is about no effect
Target sequence (P14416 whole entry, looked up): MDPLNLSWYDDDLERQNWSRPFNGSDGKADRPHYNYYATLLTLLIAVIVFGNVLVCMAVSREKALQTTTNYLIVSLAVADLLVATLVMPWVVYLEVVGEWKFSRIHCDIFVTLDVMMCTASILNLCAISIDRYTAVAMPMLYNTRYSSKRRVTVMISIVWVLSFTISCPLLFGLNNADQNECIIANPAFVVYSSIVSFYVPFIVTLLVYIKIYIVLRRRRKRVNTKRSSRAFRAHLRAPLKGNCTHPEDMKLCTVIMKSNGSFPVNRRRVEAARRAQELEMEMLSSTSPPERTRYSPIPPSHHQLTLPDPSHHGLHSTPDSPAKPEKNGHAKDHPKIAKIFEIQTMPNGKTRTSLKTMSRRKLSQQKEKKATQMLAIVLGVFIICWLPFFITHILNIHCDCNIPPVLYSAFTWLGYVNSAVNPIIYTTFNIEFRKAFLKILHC
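Inhibition of EC80 dopamine-driven calcium flux, recorded kinetically, defines activity here; cells are a tetracycline-induced HEK293 T-REx line expressing force-coupled D2.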
D2 ag-1 = D2 dopamine receptor (human) agonism. P14416. HEK293 T-REx D2 cells, calcium flux agonist mode. activation, % at 2 µM. 340,000 compounds, 0.53% hits;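 active = activation over 3 SD above normal in the single-dose calcium agonist read, cut at about 30% in these data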; also: 0% is about no effect
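Agonism is scored from calcium flux in a force-coupled, inducible HEK293 cell line expressing D2, read kinetically for 180 s after compound addition against dopamine controls.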
D2 PAM-1 = positive allosteric modulators of human D2 dopamine receptor; P14416; DiscoveRx D2 beta-arrestin cells, luminescence, 90 min; 100% = 57 uM dopamine signal; potentiation, % (test concentration not listed); 360,000 compounds, 0.23% hits; in the data active = potentiation above about 50%; inconclusive = mostly about 30% to 49%
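PathHunter beta-arrestin assay in DiscoveRx D2 cells. Compounds were added with an EC20 of dopamine (50 nM final) for 90 min at 37 deg C. Luminescence was read 1 h after detection reagent, with 57 uM dopamine as the EC100 control.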
D2 ag-2 = human D2 receptor agonism in beta-arrestin assay. P14416. DiscoveRx PathHunter D2 beta-arrestin, luminescence, 90 min; 100% = 57 uM dopamine signal. activation, % (concentration not given with the values). 360,000 compounds, 0.084% hits. AID 624465; in the data active = activation above about 40%; inconclusive = between about 15% and that limit
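Agonist mode: compounds alone added to overnight-plated D2 PathHunter cells for 90 min at 37 C, with 57 uM final dopamine (EC100) defining full response. Beta-arrestin recruitment detected by chemiluminescent reagent, read after 1 h at ambient temperature.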
D2 PAM-2 = D2 dopamine receptor (human) potentiation | P14416 | HEK293 T-REx D2, calcium flux, EC20 dopamine potentiation | potentiation, % at 10 µM | 340,000 compounds, 0.34% hits | AID 485347;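 active = potentiation over 3 SD above the plate norm, cut at about 30% in these data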; also: 0% is about no effect
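Calcium flux readout, no-wash dye, 1 read/s. Inducible HEK293 Trex D2 line, overnight 30 C. Compound alone 180 s (agonist flags), then EC20 dopamine, another 180 s to score potentiation.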
Starred values were filed as active, the others as inactive; ? = inconclusive; nt = no result given; ! = not active in a repeat.

SMILES	D2 antagonist	D2 ag-1	D2 PAM-1	D2 ag-2	D2 PAM-2
O=S(=O)(Nc1ccc(F)c(C(F)(F)F)c1)c1ccc(N2CCCCS2(=O)=O)cc1	nt	nt	nt	nt	1
CN=c1scc(-c2ccccc2F)n1/N=C/c1ccc[nH]1	1	0	-10	-4	-9
CS(=O)(=O)c1nc(-c2cccs2)cc(C(F)(F)F)n1	9	2	nt	nt	1
C=CCC1c2cccc(C(=O)O)c2C(=O)N1c1cccc(C)c1 (stereo not drawn)	32*	0	4	1	9
N/C(=N\OC(=O)c1ccc(Cl)c([N+](=O)[O-])c1)c1ccccc1	-9	0	94*	12	-1
COc1ccc(C(=O)NNc2ncnc3c2cnn3-c2ccc(C)c(Cl)c2)cc1	nt	0	nt	nt	-11
CC(C)OC(=O)c1c(NC(=O)CCC(=O)O)sc2c1CCCCC2	3	1	-10	-2	7
CC(C)(C)NC(=O)c1ccc2c(c1)N(CC(=O)NC1CCCC1)C(=O)C(C)(C)O2	53*	-1	-20	-1	-29
COc1ccc(C(=O)c2ncc(C(F)(F)F)cc2Cl)cc1	-10	0	-7	2	7
O=C(Nc1ccc(NC(=O)C2CC2)cn1)c1ccccc1	36*	1	1	4	4
CCCn1c(SCC(=O)Nc2nnc(CC)s2)nnc1-c1ccco1	7	0	29	-1	38*
CCOC(=O)c1ccc[n+](CC(=O)Nc2cc(C(F)(F)F)ccc2Cl)c1	52*	0	-15	-3	-9
Cn1cc(C(=O)N2CCc3ccccc3C2)c(=O)c2cc(S(=O)(=O)N3CCCCC3)ccc21	-11	1	nt	nt	-17
O=c1[nH]c(CN2CCN(C/C=C/c3ccccc3)CC2)nc2ccccc12	63*	29	-24	0	-27
O=C(C1CCC(Cn2c(=O)c3sccc3n(Cc3ccccc3)c2=O)CC1)N1CCOCC1 (stereo not drawn)	nt	0	nt	nt	-11
Cc1ccccc1CN(C)CC(=O)Nc1ccccc1Oc1ccccc1	43*	3	-8	-9	15
Cc1ccc(-c2nc(C)c(CCNC(=O)C(=O)Nc3ccc(C)c(Cl)c3)s2)cc1	nt	-1	nt	nt	-1
CCOc1cc(C(=O)O/N=C(\N)c2ccccn2)cc(OCC)c1OCC	1	1	72*	?	12
Cc1ncc([N+](=O)[O-])n1CCO	38*!	0	-2	-6	5
Cc1ccc(-n2nc3c(=O)n(CC(=O)Nc4ccccc4F)nc(C)c3c2C)c(C)c1	nt	0	nt	nt	1
COc1cc(C(=O)NC(=S)Nc2ccccc2N2CCCC2)cc(OC)c1OC	43*	-1	-23	-4	7
CN1CCN(S(=O)(=O)c2ccc(Oc3ccc(Br)cc3F)nc2)CC1	34*	-1	1	-1	4
COc1ccc(CCNc2ccc(S(=O)(=O)N3CCN(C)CC3)cc2[N+](=O)[O-])cc1	65*	-1	-5	-2	3
COc1cccc(CC(=O)Nc2ccccc2C(=O)N2CCOCC2)c1	-4	0	-6	0	0
Cc1cccc(NC(=S)NC2CC3CCCC(C2)N3Cc2cccs2)c1 (stereo not drawn)	77*	1	-30	1	-22
SMILES	D2 antagonist	D2 ag-1	D2 PAM-1	D2 ag-2	D2 PAM-2
Cc1nc(NC(=O)CSc2nncs2)c(Cl)cc1Cl	-28	0	-6	0	3
CC(=O)c1cccc(CN2CCN(CCc3ccccc3)C(CCO)C2)c1 (stereo not drawn)	34*	1	-26	-3	-17
CCOc1ccc(C2CC(=O)Nc3c2c(=O)[nH]c2ncnn32)cc1 (stereo not drawn)	nt	0	nt	nt	15
O=C(Cn1c2ccc(F)cc2c2nc3n(c(=O)c21)CCS3)Nc1ccc(Cl)cc1F	-8	0	-10	1	7
COc1ccc(-c2cn[nH]c2-c2ccc(OCc3ccc(F)cc3)cc2O)cc1OC	45*	-1	-10	3	-11
Cc1nnc(Sc2nc3c(c(=O)[nH]c(=O)n3C)n2CCc2ccccc2)s1	50*	-1	-1	5	2
COc1ccc(N(C)S(=O)(=O)c2cccc(C(=O)NCC(c3cccs3)N(C)C)c2)cc1 (stereo not drawn)	46*	1	-37	1	-24
O=C(O)CC1S/C(=N/N=C2CCCCC2)N(c2ccccc2)C1=O (stereo not drawn)	-12	0	-1	-1	10
